# Screens deposited in PubChem by National Center for Advancing Translational Sciences (NCATS).
# ELG1 DNA repair – ELG1-dependent DNA repair inhibition; Potency, µM (series often up to 46.1 µM), for inactives: top-dose activity change, negative = inhibition, most hits filed as inhibitors; HEK293T ELG1-luciferase reporter, luminescence, 16 h; DNA damage induced by 5-fluorouridine; 330,000 compounds, 2.3% hits; note: potency is the fitted concentration of half-maximal effect; nearly all actives have a fitted effect of over 55% in size
#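 HEK293T cells expressing luciferase-tagged ELG1 (2,000/well) received 5-Fluorouridine plus compound or DMSO for 16 hr at 37 °C. Luciferase was read by ONE-Glo luminescence after 30 min at room temperature.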
# DT40 TDP1 CPT – DT40-hTDP1 cell growth loss with CPT | 420,000 compounds, 12% hits | Potency, µM (highest dose often 46.2 µM), inactives show at the highest dose activity change, negative = growth inhibition, actives largely listed as inhibitors | chicken DT40 Tdp1-/-;hTDP1 cells + 20 nM CPT, ATP luminescence, 48 h; note: potency is the fitted concentration of half-maximal effect; nearly all actives have a fitted effect of over 55% in size
#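 Chicken DT40 Tdp1-/- cells stably complemented with human TDP1 were seeded at 400 cells/well in medium containing 20 nM camptothecin, exposed to pin-transferred compounds, and grown at 37 °C for at least 48 hr. Viability was read as ATP luminescence.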
# Giardia killer – Giardia lamblia killing. 340,000 compounds, 0.15% hits. activity change, % at 7.66 µM, hits read low. Giardia lamblia trophozoite viability. AID 540267; in the data active = activity change below about -80%; inconclusive = between about -30% and that limit;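 note: parasites exposed to compound for two days anaerobically before the ATP read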
#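 Killing of trophozoites was scored by loss of ATP luminescence after a 48 hrs anaerobic exposure to compounds at 37 deg C, using 100 cells per well.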
# DT40 TDP1 no CPT – qHTS for Inhibitors of human tyrosyl-DNA phosphodiesterase 1 (TDP1): qHTS in cells in absence of CPT; DT40 Tdp1-/- hTDP1 cells, no CPT, ATP luminescence, 48 h; Potency, µM (doses to about 46.2 µM), without a hit: top-dose activity change, negative = growth inhibition, actives largely listed as inhibitors; 420,000 compounds, 15% hits; AID 686978, 2013; note: potency is the fitted concentration of half-maximal effect; nearly all actives have a fitted effect of over 55% in size
#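 Seeded 400 DT40-hTDP1 cells/well (vehicle DMSO, no 20 nM CPT); pinned compounds; ≥48 hr at 37 °C; CellTiter-Glo luminescence as viability measure.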
# IL-1B inflam inh – blocks inflammasome-driven IL-1 beta release. THP-1 LPS/ATP IL-1B secretion, AlphaLISA, 16 h; hits give low values. activity change, % at 57.5 µM. 360,000 compounds, 4.7% hits. AID 743279; in the data active = activity change below about -50%; inconclusive = mostly about -30% to -49%
#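 Secreted IL-1B measured by AlphaLISA bead assay after 16 h compound exposure of THP-1 cells; compounds (final up to 57.5 uM) added 1 h before LPS (250 ng/mL) and ATP (1.25 mM) stimulation; lower signal means less secretion.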
# TDP1 inh – TDP1 (human) enzyme inhibition; recombinant TDP1, AlphaScreen DNA substrate cleavage; Potency, µM (doses to about 130 µM), without a hit: at the highest dose activity change, negative = inhibition, most hits filed as inhibitors; Q9NUW8; AID 485290; 350,000 compounds, 0.28% hits; note: potency is the fitted concentration of half-maximal effect; nearly all actives have a fitted effect of over 40% in size
# Target sequence (Q9NUW8 whole entry, looked up): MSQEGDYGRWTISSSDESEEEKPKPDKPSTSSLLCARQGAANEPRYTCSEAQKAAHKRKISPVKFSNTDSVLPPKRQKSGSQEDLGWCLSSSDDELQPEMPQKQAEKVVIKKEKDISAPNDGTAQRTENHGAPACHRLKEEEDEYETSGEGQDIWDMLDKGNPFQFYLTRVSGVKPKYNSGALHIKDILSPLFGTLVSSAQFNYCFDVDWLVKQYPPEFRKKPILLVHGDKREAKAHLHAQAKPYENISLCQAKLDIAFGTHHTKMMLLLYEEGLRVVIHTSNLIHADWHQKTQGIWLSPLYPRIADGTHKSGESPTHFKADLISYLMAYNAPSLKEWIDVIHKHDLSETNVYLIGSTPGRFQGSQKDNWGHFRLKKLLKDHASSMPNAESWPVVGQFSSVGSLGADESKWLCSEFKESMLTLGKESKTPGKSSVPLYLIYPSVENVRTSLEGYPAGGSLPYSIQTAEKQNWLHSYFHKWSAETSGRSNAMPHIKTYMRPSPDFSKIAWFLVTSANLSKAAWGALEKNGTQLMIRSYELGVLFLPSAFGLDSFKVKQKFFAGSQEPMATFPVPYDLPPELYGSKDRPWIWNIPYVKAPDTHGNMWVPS
#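 Tdp1 1 nM final; 15 min RT w/ cpd; substrate 15 nM, 5 min; beads 10 ug/ml, 10 min; AlphaScreen read. Neg ctrl: no enzyme.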
# * = called active by the depositor; ? = inconclusive; · = no result shown; [ ] = remark or other dose. Rows were chosen to be rich in hits. Some 19% of all compounds tested hit in one or more screens of this group. Unless noted, calls come from the whole dose curve; as a rule, active = well fitted curve in the direction sought with a large enough effect; inconclusive = small, poorly fitted or top-dose-only effect, or another doubt; inactive = no such curve, though single readings can be large; an effect the other way counts as inactive or inconclusive. % is set by controls: 0 for no effect and ±100 for the full control effect.
SMILES,ELG1 DNA repair,DT40 TDP1 CPT,Giardia killer,DT40 TDP1 no CPT,IL-1B inflam inh,TDP1 inh
CCOc1ccc(N=c2oc3cc(O)ccc3cc2C(=O)NCC2CCCO2)cc1 (centres undefined),2.06µM*,-8.4%,-13.2,-3.8%,-9.6,4.7%
COc1ccc(-n2c(C)c(C(C)=O)c3cc(OC(=O)c4ccc(C)cc4)ccc32)cc1,·,?,·,23.1µM*,·,4.0%[12.3 µM]
O=C(Nc1cnc2ccccc2c1)c1ccncc1,?,?,-22.1,?,-9.9,-5.9%
O=c1cc(-c2ccccc2)c2ccc3c(c2o1)CN(Cc1ccccc1)CO3,·,-13.7%,·,?,·,3.7%
Cn1c(=O)c2cc3ccccc3nc2n(C)c1=O,12.8%,0.2%,-3.4,-15.5%,-9.7,-1.4%
CCOC(=O)C1=C(O)C(=O)N(CCCn2ccnc2)C1c1ccc(OC)cc1 (centres undefined),14.1%,·,·,·,·,7.5%
Cn1c(=O)oc2cc(S(=O)(=O)NC(Cc3ccccc3)C(=O)Nc3ccc(F)cc3)ccc21 (centres undefined),·,-0.3%,·,8.3%,·,2.3%
CCOC(=O)Cn1nnnc1CN(Cc1ccc(OC)cc1)Cc1cc2cc(CC)ccc2[nH]c1=O,?,14.6µM*,-1.4,?,-89.2*,2.5%
CC(O)(c1cccc(F)c1)c1nc(-c2cnc3ccccc3c2)cs1 (centres undefined),·,14.6µM*,·,13µM*,57.0,·
COc1ccccc1N(Cc1cc2cccc(C)c2[nH]c1=O)C(=O)c1cccc(Cl)c1,·,13µM*,·,20.6µM*,·,4.9%
Cc1nn2c(=O)cc(COC(=O)c3ccccc3NC(=O)C(C)Oc3ccccc3)nc2s1 (centres undefined),·,?,·,-19.7%,·,1.2%
CCOC(=O)c1ccccc1-c1csc(N)n1,7.5%,27.5%,-2.6,-18.5%,3.9,-2.7%
Cc1cc(Cl)ccc1OCCCC(=O)NNC(=O)c1ccncc1,20.7%,-5.4%,-3.2,2.5%,-15.3,0.4%
CCN1C(=O)/C(=C\c2ccco2)C(C(=O)OC)=C1C,-0.4%,0.4%,-1.1,-13.3%,-9.7,-2.0%
COc1ccc(NC2CCCN(Cc3cccc4cnccc34)C2)cc1 (centres undefined),10.1%,?,20.0,20.6µM*,17.3,·
Cc1ccc(NC(=O)c2sc3nc[nH]c(=O)c3c2C)cc1Cl,·,-28.7%,·,?,·,-1.1%
FC(F)(F)c1cccc(NC(=S)NC(c2ccccc2)c2ccccc2)c1,-16.9%,3.66µM*,-9.9,5.17µM*,-1.0,-3.0%
Cc1ccc(-c2onc(C)c2C)cc1S(=O)(=O)N1CC(C)Oc2ccccc21 (centres undefined),?,?,0.4,?,24.5,0.6%
COC(c1ccc(Cl)cc1)(c1ccc(Cl)cc1)C(Oc1nccc(C)n1)C(=O)O (centres undefined),-26.3%,-14.6%,-4.8,-10.9%,50.7,3.9%
COc1cccc(CN2CC(C(=O)NCc3ccc(Cl)s3)CCC2=O)c1 (centres undefined),-3.4%,-3.1%,17.4,17.0%,-15.8,·
CCOc1nc2ccccc2cc1C=O,-6.1%,2.31µM*,5.0,2.59µM*,55.4,6.0%
CCN(CC)CCCN(Cc1cc2cc3c(cc2[nH]c1=O)OCO3)C(=S)Nc1ccccc1,-4.9%,?,0.3,?,-65.4*,3.0%
COc1ccc(NC(C)c2ccccc2)cc1 (centres undefined),17.7%,2.4%,5.7,-1.2%,10.0,3.7%
O=c1c2cnn(-c3ccccc3)c2nc(-c2ccco2)n1-c1ccccc1,6.31µM*,?,0.7,20.6µM*,-55.5*,-2.3%
COc1cc(C)c(NC(=O)c2cc(C3CC3)nc3c2cnn3C(C)C)cc1OC,?,?,5.0,16.4µM*,-12.6,0.3%
SMILES,ELG1 DNA repair,DT40 TDP1 CPT,Giardia killer,DT40 TDP1 no CPT,IL-1B inflam inh,TDP1 inh
CC(C)C[C@H]1CNC(=S)N1C[C@H]1CCCN1C[C@H](CC(C)C)N1C[C@H](Cc2ccc(O)cc2)N(CC2CCCCCC2)C1=S,·,16.4µM*,·,8.2µM*,-59.0*,·
CC(=O)c1c(C)oc2ccc(N(C(=O)c3ccncc3)S(=O)(=O)c3ccccc3)cc12,?,-26.2%,-3.7,?,2.2,0.0%
COc1ccc(C(=O)/C=C/c2ccc(OC(=O)c3cc(OC)c(OC)c(OC)c3)cc2)cc1,-1.5%,?,-18.4,20.6µM*,-83.0*,7.2%
Cc1ccc2nc(N3CCN(Cc4nnnn4C4CCCC4)CC3)c(C#N)cc2c1,?,?,-17.1,23.1µM*,-4.1,0.0%
O=C(Nc1ccc(OC(F)F)cc1)c1ncc(Cl)c(Cl)c1Cl,-1.9%,17.7%,12.4,0.2%,-157.6*,-13.1%
CN1CCc2c(OCC(=O)NC3CCCCC3)cccc2C1=O,-5.4%,-0.6%,14.0,-3.9%,0.0,2.2%
CC1CCN(CCc2nc3cc(NC(=O)Nc4ccccc4)ccc3n2C)CC1,?,20.6µM*,-8.7,?,-1.6,6.0%
O=C(c1cccc(Cl)c1)N1CCC(=O)N(C(COCc2ccccc2)Cc2ccccc2)CC1 (centres undefined),?,?,-12.8,?,-5.3,1.3%
Cc1cc(Br)ccc1NC(=O)CCSc1ccccc1,?,-8.6%,4.0,-11.6%,-3.9,-2.0%
CCNc1ncc2nc(CCc3ccccc3)c(=O)n(C)c2n1,·,-2.8%,·,-29.9%,·,·
CCn1c(-c2cccnc2)nc2cc(NC(=O)COC)cc(C(=O)N3CCc4ccccc4C3)c21,·,0.3%[9.04 µM],·,4.9%,·,·
CCOC(=O)c1[nH]c2c(c1Cc1ccccc1OC)C(=O)CC(c1ccc(OC)cc1)C2 (centres undefined),·,?,·,23.1µM*,·,5.0%
CN(CCO)c1ncnc2c1sc1nc(N3CCOCC3)c3c(c12)CCC3,?,13µM*,11.8,20.6µM*,-22.7,3.8%
CCc1ccc2[nH]cc(C(=O)OCCOC)c(=O)c2c1,4.5%,?,1.8,23.1µM*,7.6,-1.0%
